From PubChem BioAssay AID2314 (National Center for Advancing Translational Sciences (NCATS), 2010)
In all, about 300,000 compounds went through this assay and about 37,000 (12%) were called active. No stated cut-off is given here; in the data, active means max response mostly above about 13% (no sharp cut-off); inactive means mostly below about 14%. The entries come from a sample that favours actives as a whole.

Assay: Cycloheximide Counterscreen for Small Molecule Inhibitors of Shiga Toxin; further: read at 38.3 µM for the half of the compounds with a filed dose; 0% is about no effect
Settings: cell reporter, cycloheximide protein synthesis inhibition counterscreen; hits give high values

Row | Compound | max response
1 | Oc1ccccc1C1=NN(c2ccccc2)C(c2ccccc2)C1 (stereo not given) | 49.1% (active)
2 | CCN(CC)S(=O)(=O)c1ccc(C(=O)N2CCN(C3=NS(=O)(=O)c4ccccc43)CC2)cc1 | 7.96% (inactive)
3 | COc1ccc(C)cc1Nc1n[n+](-c2ccccc2)c(-c2cccc(Cl)c2Cl)s1 | -1.46% (inactive)
4 | CC(=O)c1ccc(N2CCN(CC(=O)Nc3ccccc3N3CCOCC3)CC2)cc1 | -0.941% (inactive)
5 | CN(C(=O)CSc1nnc(-c2n[nH]c3ccccc23)o1)c1ccccc1 | 15.1% (active)
6 | COc1cccc(CNC(=O)C2CCCN(c3ncnc4c3nc3n4CCCCC3)C2)c1 (stereo not given) | -1.2% (inactive)
7 | Cc1ccc(-c2ccc(/C=N/NC(=O)CN3CCOCC3)o2)cc1[N+](=O)[O-] | 12.3% (inactive)
8 | COc1ccc2c(-c3ccccc3)cc(SCC(=O)N(C)C3CCS(=O)(=O)C3)nc2c1 (stereo not given) | -1.72% (inactive)
9 | Cc1c(C)c(C)c2[nH]c(=S)[nH]c2c1C | 0.294% (inactive)
10 | Cc1nnnn1/C(=C\c1ccccc1)C(=O)OCC(=O)N1CC2(C)CC1CC(C)(C)C2 (stereo not given) | -5.53% (inactive)
11 | O=C(CCC(=O)n1ncc2ccccc21)NCc1ccccc1Cl | -1.42% (inactive)
12 | Cc1ccc(/C=N/NC(=O)CN2CCN(Cc3ccccc3)CC2)s1 | 8.96% (inactive)
13 | CN(C)CCOCCOc1ccc(Cl)c2ccccc12 | -1.16% (inactive)
14 | COc1cc(C(=O)NC(=S)NCc2ccco2)cc(OC)c1OC | 2.82% (inactive)
15 | CCOC(=O)c1c(/N=C/C2C(=O)CC(C)(C)CC2=O)sc(C)c1C | -5.69% (inactive)
16 | COc1ccc(NC(=O)CC2COc3ccccc3O2)c(OC)c1 (stereo not given) | 24.3% (active)
17 | COC(=O)N/N=C/c1ccc(-c2ccc(Cl)c(Cl)c2)o1 | 51.5% (active)
18 | CC(C)(C)c1ccc(C(=O)CSc2ncn[nH]2)cc1 | 37.3% (active)
19 | Clc1ncn(CCOc2ccccc2)c1Cl | -2.48% (inactive)
20 | O=C(N/N=C/c1ccc(OCC2COCCO2)cc1)c1ccc(Br)cc1 (stereo not given) | 3.9% (inactive)
21 | O=C(c1ccco1)N1CCN(C(=O)C2CC(c3ccc(F)cc3)=NO2)CC1 (stereo not given) | -6.02% (inactive)
22 | O=C(NCCCN1CCOCC1)c1ccccc1NS(=O)(=O)c1ccc(Br)cc1 | 2.08% (inactive)
23 | COC(=O)[C@@H]1CC(O)CN1C(=O)C12CC3CC(CC(C3)C1)C2 (stereo not given in full) | -8.25% (inactive)
24 | NC(=O)Nc1ccccc1C(=O)NCCc1ccccc1 | 63.4% (active)
25 | COC(=O)c1c(NC(=O)c2cccs2)sc2c1CCCC2 | 9.75% (inactive)

Row | Compound | max response
26 | Cc1ccc(-c2csc(NC(=O)Cc3cccs3)n2)cc1C | 12.4% (inactive)
27 | O=C(CN1CCN(c2ccccc2F)CC1)c1ccc2c(c1)OCO2 | 16.8% (active)
28 | COc1ccc2c(c1)CCc1c(C(=O)N3CCCC3)noc1-2 | 36.2% (active)
29 | CC1CCN(c2ccc(C(=O)Nc3nnc(C4CC4)s3)cc2[N+](=O)[O-])CC1 | -2.98% (inactive)
30 | O=C(Nc1ccccc1Cl)Nn1cnnc1 | 6.34% (inactive)
31 | CCOc1ccc2[nH]c3nc(SCC(=O)NC4CCCC4)nnc3c2c1 | -2.15% (inactive)
32 | CC(=NCc1ccco1)c1c(C(F)(F)F)[nH]n(-c2nc3ccccc3s2)c1=O | 48.5% (active)
33 | Cc1cc(NC(=O)Nc2c[nH]c(=O)[nH]c2=O)ccc1Br | 9% (inactive)
34 | CCc1cc(C(=O)OC)c(NC(=O)CC2Sc3ccc(C(F)(F)F)cc3NC2=O)s1 (stereo not given) | 0.357% (inactive)
35 | Cc1cc(N2C(=O)C(O)=C(C(=O)c3ccc(C)o3)C2c2ccc(OCc3ccccc3)cc2)no1 (stereo not given) | -0.599% (inactive)
36 | CCC1C=C(c2ccccc2)C=CN=C1N(CC)CC (stereo not given) | -0.252% (inactive)
37 | O=S(=O)(NCC1OCCc2ccccc21)c1ccccc1 (stereo not given) | 1.35% (inactive)
38 | COc1cc(OC)cc(C(=O)OCC(=O)Nc2ccc(F)cc2F)c1 | 1.53% (inactive)
39 | CC(CNC(=O)c1ccc(Br)o1)NC(=O)c1ccc(Br)o1 (stereo not given) | -3.59% (inactive)
40 | O=C(NC1CC1)c1cccc(Br)c1 | -2.43% (inactive)
41 | CCCn1c2ccccc2c2cnn(CC(=O)NCCCN3CCCCC3CC)c(=O)c21 (stereo not given) | -4.88% (inactive)
42 | O=C(CN1C(=O)CC(c2ccccc2)=Nc2ccccc21)NC1CCCCC1 | -1.57% (inactive)
43 | Fc1ccc2c(c1)C(c1cccnc1)=NNC(c1cccs1)=N2 | 14.7% (inactive)
44 | CCCC1OC23CCCCC2C(C#N)(C#N)C1(C#N)C(=N)O3 (stereo not given) | -1.48% (inactive)
45 | O=S(=O)(Cc1nnnn1-c1ccc(Br)cc1)c1ccc(F)cc1 | -2.53% (inactive)
46 | Cc1ccc2nc3c(cc(C(=O)NCCc4ccccc4)c(=N)n3CC3CCCO3)c(=O)n2c1 (stereo not given) | -3.51% (inactive)
47 | CCCc1cc(-c2n[nH]c(=S)n2CC)c2ccccc2n1 | -5.71% (inactive)
48 | Oc1c(Br)cc(/C=N/NC(=S)NCC2CCCO2)cc1Br (stereo not given) | 1.44% (inactive)
49 | CC(=O)c1cccc(S(=O)(=O)N2CCC(n3nnc4cc(F)ccc43)CC2)c1 | -0.975% (inactive)
50 | CC(NC(=S)NNS(=O)(=O)c1ccc(C(C)(C)C)cc1)c1ccccc1 (stereo not given) | -3.09% (inactive)

Row | Compound | max response
51 | CCc1cccc(C)c1NS(=O)(=O)c1c(C)nc2sccn2c1=O | -1.71% (inactive)
52 | Cc1ccc(CNC(=O)CCN2C(=O)[C@@H]3Cc4ccccc4CN3C2=O)cc1 | 4.73% (inactive)
53 | Cc1cccc(NC(=O)CSc2nc3[nH]ncc3c(=O)[nH]2)c1 | 6.25% (inactive)
54 | Cc1onc(-c2ccccc2)c1C(=O)N1CCN(S(=O)(=O)c2ccccc2C(F)(F)F)CC1 | 10.2% (inactive)
55 | COC(=O)CN1C(=O)[C@H]2[C@@H](/C=C/c3ccccc3)N3C(=O)CN(Cc4ccccc4)C(=O)[C@@]3(Cc3ccccc3)[C@H]2C1=O | -3.52% (inactive)
56 | c1ccc(CSCCc2ccncc2)cc1 | 7.75% (inactive)
57 | COc1ccc(N2CCN(C(=S)Nc3ccc(S(N)(=O)=O)cc3)CC2)cc1 | -1.06% (inactive)
58 | COCC1CCCN(C(=O)c2ccc3oc(C(C)C)nc3c2)C1 (stereo not given) | 12.4% (inactive)
59 | Cc1cc2oc(=O)cc(CN(C)Cc3ccc(OC(F)F)cc3)c2cc1Cl | -1.16% (inactive)
60 | CC(C)C(NS(=O)(=O)c1cccs1)C(=O)Nc1nc(C(C)(C)C)cs1 (stereo not given) | -2.46% (inactive)
61 | COc1ccc(N2CC(C(=O)N[C@@H](C)C(=O)N3CCCCC3)CC2=O)cc1 (stereo not given in full) | -0.721% (inactive)
62 | O=C(c1ccc(Cl)c(Cl)c1)N1CCCC1 | -2.63% (inactive)
63 | COc1ccccc1Cc1nc(-c2ccc(C)cc2)no1 | 35.3% (active)
64 | CC(=O)c1ccc(N2CCN(CC(O)c3ccccc3)CC2)cc1 (stereo not given) | 5.47% (inactive)
65 | CC(C)CC(=O)c1c[nH]c(C(=O)NCc2ccccc2)c1 | -3.39% (inactive)
66 | Cc1ccccc1NC(=S)NNC(=O)c1cccc(Br)c1 | 17.3% (active)
67 | O=C(c1ccc(-c2ccccc2)cc1)C1CCCN(C(=O)c2cncs2)C1 (stereo not given) | -0.779% (inactive)
68 | CCC(C)(C)NC(=O)C(c1ccc(O)cc1)N(Cc1ccco1)C(=O)CCC(=O)Nc1ccccn1 (stereo not given) | 13.8% (inactive)
69 | Cc1noc(NS(=O)(=O)c2ccc(N/C=C/C(=O)c3ccccc3)cc2)c1C | 38.5% (active)
70 | COC(=O)CCC(=O)N1CCCC(CO)(Cc2ccccc2)C1 (stereo not given) | 32.1% (active)
71 | COc1ccc(Cn2c(=S)[nH]c3cc(C(=O)NCCCN4CCOCC4)ccc3c2=O)cc1 | -1.29% (inactive)
72 | COc1cc(/C=N/NC(=O)c2cc(C)n(-c3ccc(F)cc3)c2C)cc(OC)c1O | 18.9% (inactive)
73 | Cc1cccc(-n2nc3c(c2NC(=O)c2cc4ccccc4o2)CS(=O)(=O)C3)c1 | -5.35% (inactive)
74 | O=[N+]([O-])c1cccc(Nc2c3ccccc3nc3ccccc23)c1 | 4.55% (inactive)
75 | CC/C(=N\NC(=S)NC(C)C)c1ccc(OC(F)F)cc1 | 7.39% (inactive)

Row | Compound | max response
76 | CCc1ccc(N(C(=O)c2csnn2)C(C(=O)NC2CCCCC2)c2cccnc2)cc1 (stereo not given) | 6.38% (inactive)
77 | O=C(c1cc(-c2ccc(O)cc2)on1)N1CCCc2ccccc21 | 32.9% (active)
78 | CCCCC(=O)Nc1ccccc1N1CCN(c2ccc(F)cc2)CC1 | 5.13% (inactive)
79 | COc1ccc(SC[C@H](Cc2ccccc2)N2CCN(CCc3ccccc3)CCC2=O)cc1 | -4.06% (inactive)
80 | O=C1CSc2ccc(S(=O)(=O)NCc3ccccc3)cc2N1 | 7.11% (inactive)
81 | COc1ccc(OC)c(CCNC(=O)c2nn(C)c3c2CS(=O)(=O)c2ccccc2-3)c1 | -1.16% (inactive)
82 | COc1ccccc1-c1nnc(NC(=O)c2cccc(N3C(=O)CCC3=O)c2)o1 | -0.976% (inactive)
83 | O=C(CC1NCCc2ccccc21)Nc1cccc(Cl)c1 (stereo not given) | 30.4% (active)
84 | CCOC(=O)c1c(C)[nH]c(C)c1S(=O)(=O)NCCCc1ccco1 | -2.93% (inactive)
85 | O=C(Nc1ccc(Cl)cc1)C1c2cccc[n+]2CC(=O)N1Cc1ccc2c(c1)OCO2 (stereo not given) | 17.1% (inactive)
86 | O=C(CN1C(=O)COc2ccccc21)Nc1ccc(F)cc1 | 44.7% (active)
87 | Cc1cccc(C2C3=C(CCCC3=O)N=C3c4ccccc4C(=O)C32)c1 (stereo not given) | -3.21% (inactive)
88 | COc1cccc(OCC(O)CNC(=O)c2oc3c(C)c(C)ccc3c2C)c1 (stereo not given) | -4.29% (inactive)
89 | O=C(Nc1ccccc1N1CCN(C(=O)c2ccccc2)CC1)c1ccco1 | -3.96% (inactive)
90 | CCCCN(Cc1ccccc1)C(=O)C1CCN(Cc2sccc2C)CC1 | -5% (inactive)
91 | O=C(NCc1ccco1)c1nc(-c2ccccc2)n(-c2ccccc2)n1 | -1.99% (inactive)
92 | N=c1oc2ccccc2cc1C(=O)NCc1ccccc1 | 41.3% (active)
93 | O=C(NC1CCCC1)C1CCN(C(=O)Nc2cccc(Cl)c2)CC1 | -1.38% (inactive)
94 | NC(=O)c1ccsc1NC(=O)c1ccco1 | 12.2% (inactive)
95 | N#C/C(C(=S)Nc1ccccc1)=C1/NN=C(N2CCOCC2)N1c1ccccc1 | 0.28% (inactive)
96 | CCOC(=O)c1sc(NC(=O)CSc2nc(O)c(Cc3ccccc3)c(=O)[nH]2)nc1C | 39.7% (active)
97 | COc1cc(NC(=O)CN2C(=O)NC(C)(c3ccc(OC(F)F)cc3)C2=O)cc(OC)c1OC (stereo not given) | -2.19% (inactive)
98 | Brc1ccc(-c2nnc(-c3ccccc3)o2)o1 | 30.6% (active)
99 | Cc1cccc(-c2nc3ccc(C(=O)NCCN4CCN(C)CC4)cc3nc2-c2cccc(C)c2)c1 | -13.3% (inactive)
100 | COc1ccc(Cc2cc(-c3ccc(F)cc3)n[nH]c2=O)cc1 | 16.2% (active)
